Most compounds without a hit are left out; they make up all but 4.6% or so of the library.
Lassa entry inh = Lassa virus entry inhibition; Lassa virus pseudotype entry inhibition, cell reporter; Potency, µM (doses to about 37.9 µM), usual class: inhibitors; 1.2% of 300,000 active; AID 540256; calls by dose curve; tested in HEK293 cells; note: nearly all actives have a fitted effect of over 50% in size
MARV entry inh = inhibitors of Marburg virus binding or cell entry | Marburg virus pseudotyped entry inhibition, cell reporter | Potency, µM (series often up to 37.8 µM), hits mostly inhibitors | 1.8% of 300,000 active; calls by dose curve; tested in HEK293 cells
VACV Venus inh = inhibitors of vaccinia virus (Venus reporter) | AID 720580 | Potency, µM (top dose mostly 36.5 µM), actives largely listed as inhibitors | 0.46% of 330,000 active | Vaccinia virus Venus reporter expression, fluorescence; calls by dose curve; tested in A549 cells; note: nearly all actives have a fitted effect of over 30% in size
HCV inhibitor = HCV inhibition; Huh7.5.1 HCVcc-Cre infection, luciferase reporter, 44 h; Potency, µM (highest dose often 41.8 µM), hits mostly inhibitors; 3.4% of 340,000 active; active = well fitted inhibition curve with a large enough effect; inconclusive = small, poorly fitted or top-dose-only effect, or another doubt; inactive = no such curve, though single readings can be large or run the other way
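Infectious HCVcc-Cre (~0.5 moi) was added to cells just after compound, with cells seeded 4 h earlier at 1,000 per well. Luciferase activity after 44 h culture reported infection; substrate was incubated 15 min at room temperature before reading.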
Vaccinia mCherry = vaccinia inhibition (mCherry reporter). Vaccinia virus mCherry reporter infection, fluorescence. Potency, µM (titrated, usually from 36.5 µM), hits mostly inhibitors. 0.63% of 310,000 active; calls by dose curve; tested in A549 cells; note: nearly all actives have a fitted effect of over 35% in size
Numbers stand for hits; 0 = inactive; ? = inconclusive; - = not tested or not shown; [ ] = another dose, or the depositor's remark.

SMILES	Lassa entry inh	MARV entry inh	VACV Venus inh	HCV inhibitor	Vaccinia mCherry
Cc1ccc(-c2nnc(Nc3ccccc3)o2)cc1	?	1.6µM	0	0	0
CC(=O)NC1=NN(C(C)=O)C(C)(c2ccco2)S1 (stereo not drawn)	0	3.2µM	0	0	?
Cc1ccc(C(=O)CCNc2ccc(Br)cc2)o1	0	0	0	0	0
COc1ccccc1CN1CCC(CNS(=O)(=O)c2cc(-c3onc(C)c3C)ccc2OC)CC1	0	-	0	10µM	?
COc1ccc(S(=O)(=O)N2CCCCC2)cc1NC(=O)C1COc2ccccc2O1 (stereo not drawn)	?	11µM	0	?	0
CCOC(=O)C1CCN(C(=O)c2c(C)oc3c2C(=O)c2ccccc2C3=O)CC1	?	0	14µM	0	14µM
O=C(C1CCN(S(=O)(=O)c2cccc3cccnc23)CC1)N1CCN(c2ccc(Cl)cc2)CC1	-	0	0	11µM	0
CS(=O)(=O)N1CCN(c2nnc(-c3ccccc3)c3ccccc23)CC1	0	?	-	0	-
Nc1c(N(C(=O)Nc2ccc(Cl)c(Cl)c2)C2CCCC2)c(=O)[nH]c(=O)n1Cc1ccccc1	?	0	0	11µM	0
COc1cccc2c1[C@H](C=Cc1ccccc1)[C@@H]([C@H](O)CO)OC2	0	0	-	-	-
COc1ccc(-n2c(C)nc3sc4c(c3c2=O)CCC4)cc1	0	0	0	0	0
CCN1C(=O)N/C(=C/c2cc(C)n(Cc3ccccc3)c2C)C1=O	?	?	-	10µM	-
COc1ccc(-c2nc3ccccn3c2NCc2ccc3c(c2)OCO3)cc1	0	0	0	0	0
COC(=O)c1cccc(NC(=O)CSc2nc3cccnc3n2C)c1	0	?	?	14µM	0
Oc1ccc(/C=N/Nc2cc(N3CCOCC3)nc(N3CCOCC3)n2)cc1O	0	?	?	?	0
Cc1cc(C(=O)CSc2ccc(Cl)cc2)cc(C)c1OC(=S)N(C)C	0	?	?	10µM	-
CCOC(=O)C1(Cc2ccccc2C(F)(F)F)CCN(C2CCSC2)CC1 (stereo not drawn)	0	0	0	0	0
CC(C)(C)c1ccc(/C=N/NC(=O)c2ccccn2)cc1	?	3.2µM	0	?	0
Cc1cc(C)cc(NC(=O)C2CCCN(c3nnc(C)c4c(C)n(-c5ccccc5)nc34)C2)c1 (stereo not drawn)	0	-	0	-	0
O=C(Cc1cccs1)N[C@@H]1C(=O)N2C(C(=O)[O-])=C(C[n+]3ccccc3)CS[C@H]12	-	-	0	-	0
CCN(Cc1ccccc1)C(=O)c1cccc(S(=O)(=O)N2CCN(c3ccc(F)cc3)CC2)c1	?	0	0	?	0
CC(C)c1ccc(C(C)NC(=S)NC2CCCCC2)cc1 (stereo not drawn)	-	-	-	11µM	-
Oc1ccc([C@@H]2CNCc3sccc32)cc1O	-	0	-	-	-
C[C@@H]1CC[C@H]2C(=O)O[C@@H](Cc3ccccc3)CN2[C@@H]1c1ccc(Br)cc1	-	0	-	-	-
Cc1cc(C)nc(NC(=O)/C=C/c2cccs2)c1	0	?	0	?	0
SMILES	Lassa entry inh	MARV entry inh	VACV Venus inh	HCV inhibitor	Vaccinia mCherry
O=C(c1ccc(Cl)c(Cl)c1)N1CCN(c2ccccn2)CC1	0	?	0	0	0
Cc1ccc2cc(F)c(F)c(F)c2n1	-	-	0	-	0
CCCN(CC(=O)Nc1ccccc1C)C(=O)CCl	?	?	4.5µM	7.1µM	4.5µM
CC(=O)OC[C@H]1O[C@@H](ON=C[C@@H](C)[C@H](OCc2ccccc2)C(C)C)[C@@H](OC(C)=O)[C@@H](OC(C)=O)[C@@H]1OC(C)=O	0	?	-	-	-
C=C(C)CNC(=S)N/N=C/c1ccc(N2CCOCC2)cc1	?	?	0	?	0
Cc1ccc2c(Cl)c(C(=O)NCC3CCCO3)sc2c1 (stereo not drawn)	?	?	-	2.2µM	-
CCCOC(=O)c1ccc(Oc2cn[nH]c2-c2ccc(OCC(=O)NN)cc2O)cc1	-	-	-	0	-
Cc1sc2nc(SCC(=O)Nc3c(C)n(C)n(-c4ccccc4)c3=O)n(C)c(=O)c2c1C	0	0	-	0	-
O=C(CCn1cnc(-c2ccccc2)c1-c1ccccc1)N/N=C/c1ccc(O)cc1	?	?	-	0	-
